Source: PubChem (several laboratories)
The entries come from a sample that favours hits as a whole.
GALR2 antag – GALR2 antagonists in receptor-expressing cells, primary screen; Galanin receptor type 2 (Homo sapiens), O43603; antagonist mode; inhibition, % at 4 µM; actives 0.39% (n = 140,000); in the data active = inhibition above about 27%;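 note: cells stimulated with galanin 1-16 at roughly its EC80; 0% = agonist challenge control and 100% = basal control without agonist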
PostGolgi yeast – phenotypic screen on post-Golgi transport, primary screen; AID 739, 2007; actives 0.9% (n = 98,000); post-Golgi transport phenotypic cell assay; inhibition, % at 10 µM;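 note: yeast cells grown in 1536-well plates; yeast grown about 18 h at 30C before absorbance read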
S1P2 antag – human S1P2 receptor antagonists, primary screen, cell-based; Sphingosine 1-phosphate receptor 2 (Homo sapiens), O95136; cell-based S1P2 antagonist assay, inhibition at 5 uM; inhibition, % at 5 µM; actives 0.21% (n = 97,000); AID 736, 2007; in the data active = inhibition above about 45%;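 note: CRE beta-lactamase reporter cells expressing human S1P2 stimulated with S1P; 0% = agonist at EC80 alone and 100% = agonist plus reference antagonist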
Target sequence (O95136 whole entry, looked up): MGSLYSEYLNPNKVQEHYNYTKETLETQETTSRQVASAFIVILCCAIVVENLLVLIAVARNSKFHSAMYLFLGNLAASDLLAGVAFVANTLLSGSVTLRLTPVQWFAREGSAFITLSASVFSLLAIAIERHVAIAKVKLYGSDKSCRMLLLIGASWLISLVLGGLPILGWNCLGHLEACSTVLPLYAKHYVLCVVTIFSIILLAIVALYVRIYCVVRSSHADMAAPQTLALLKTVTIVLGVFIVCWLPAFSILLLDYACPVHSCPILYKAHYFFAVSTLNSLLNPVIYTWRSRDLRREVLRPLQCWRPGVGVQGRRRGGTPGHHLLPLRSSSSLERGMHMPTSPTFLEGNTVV
PostGolgi ctrl – growth inhibition of yeast control strain, primary screen, counter-screen for post-Golgi transport modulator project | AID 738, 2007 | actives 5% (n = 98,000) | inhibition, % at 10 µM | efflux-deficient yeast background strain, growth absorbance A615, 16 h
S1P2 agonist – S1P2 receptor agonists, primary screen, cell-based | Sphingosine 1-phosphate receptor 2 (Homo sapiens), O95136 | S1P2-expressing cell line, agonist reporter read-out | activation, % at 4.5 µM | actives 0.46% (n = 97,000) | AID 729, 2007; in the data active = activation above about 16%;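 note: 0% = vehicle low control and 100% = maximal reference agonist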
GALR2 agonist – GALR2 receptor agonists, primary screen, cell-based | Galanin receptor type 2 (Homo sapiens), O43603 | GALR2-expressing cells, agonist activation read-out | activation, % (no concentration beside the values) | actives 0.48% (n = 140,000) | AID 803, 2007; in the data active = activation above about 5%, passing the limit was not always enough;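 note: 0% = vehicle buffer wells and 100% = reference agonist at full effect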
An asterisk follows results filed as active. Cut-off read from the data, not from the text of the source, unless noted: active = inhibition above about 30%; inactive = the rest.

N#CC1=C(N)NC(SCc2ccccc2)=C(C#N)C12CCCCC2 was read as GALR2 antag -1, PostGolgi yeast 103*, S1P2 antag 12, PostGolgi ctrl 91*, S1P2 agonist -2 and GALR2 agonist -1.
Screening CC(C)C1N=C2c3ccccc3N=C(SCc3cc(=O)n4cc(Cl)ccc4n3)N2C1=O (configuration not stated) returned GALR2 antag -9, PostGolgi yeast -1, S1P2 antag -34, PostGolgi ctrl 8, S1P2 agonist 25* and GALR2 agonist 0.
COc1cccc(/C=N/n2c(-c3cccs3)n[nH]c2=S)c1 was read as GALR2 antag -6, PostGolgi yeast -18, S1P2 antag 11, PostGolgi ctrl 8, S1P2 agonist -5 and GALR2 agonist 0.
For O=C(/C=C/c1ccccc1)N1CCN(c2c(Cl)cccc2[N+](=O)[O-])CC1 the results were GALR2 antag 3 and GALR2 agonist -2.
Screening COc1ccc(N(C(=O)c2ccco2)S(=O)(=O)c2ccccc2)cc1 returned GALR2 antag -12, PostGolgi yeast 6, S1P2 antag -21, PostGolgi ctrl 1, S1P2 agonist -4 and GALR2 agonist -2.
Screening COc1cccc(OCC(O)CN2CCN(c3ccccn3)CC2)c1 (configuration not stated) returned GALR2 antag -10 and GALR2 agonist -1.
`N/C(=N\OS(=O)(=O)c1ccc(Br)cc1)c1ccncc1` gave GALR2 antag 10, PostGolgi yeast 3, S1P2 antag 1, PostGolgi ctrl -2, S1P2 agonist -5 and GALR2 agonist 0.
Cc1cccc(C)c1NC(=O)c1ccc(-c2ccc(Cl)cc2Cl)o1 was read as GALR2 antag 4, PostGolgi yeast -6, S1P2 antag 0, PostGolgi ctrl 46*, S1P2 agonist -5 and GALR2 agonist -1.
`CCOC(=O)NCC(C#CCN(CC)CC)N(CC)CC` (configuration not stated) gave GALR2 antag 15, PostGolgi yeast -1, S1P2 antag -3, PostGolgi ctrl 42*, S1P2 agonist -4 and GALR2 agonist -2.
For Cc1cc2cc(C)c3nnc(SCc4ccccn4)n3c2cc1C the results were GALR2 antag -6 and GALR2 agonist 1.
For COc1ccc2nc(SCC(=O)Nc3ccccc3)[nH]c2c1 the results were GALR2 antag 11 and GALR2 agonist -1.
For CC(C)n1nc(C(=O)Oc2cccc(Cl)c2Cl)c2ccccc2c1=O the results were GALR2 antag -3 and GALR2 agonist 0.
Screening CCCCCCCCC(=O)Nc1cc(C)ccc1OC returned GALR2 antag 12, S1P2 antag -12, S1P2 agonist -4 and GALR2 agonist -2.
For Cc1cc(/C=C(\C#N)C(=O)Nc2ccccc2)c(C)n1-c1ccc2c(c1)OCO2 the results were GALR2 antag -3, PostGolgi yeast -6, S1P2 antag -30, PostGolgi ctrl 55*, S1P2 agonist -4 and GALR2 agonist 0.
Screening CCc1nc(NCc2ccc3c(c2)OCO3)c2oc3ccccc3c2n1 returned GALR2 antag 10, PostGolgi yeast 0, S1P2 antag -25, PostGolgi ctrl 55*, S1P2 agonist -4 and GALR2 agonist -1.
For CN(C)c1nc(N)nc(CSc2nc3cc(Cl)ccc3o2)n1 the results were GALR2 antag -6, PostGolgi yeast -7, S1P2 antag -5, PostGolgi ctrl 6, S1P2 agonist 7 and GALR2 agonist -1.
`CCCc1cc(-c2n[nH]c(=S)n2C(C)c2ccccc2)cs1` (configuration not stated) gave GALR2 antag -11, PostGolgi yeast -4, S1P2 antag 7, PostGolgi ctrl 42*, S1P2 agonist -1 and GALR2 agonist 0.
For COC(=O)c1cc(OC)c(OC)cc1NC(=O)C(C)c1ccc([N+](=O)[O-])cc1 (configuration not stated) the results were GALR2 antag 11 and GALR2 agonist -3.
Screening CCOC(=O)CSc1nc(N)c(C#N)c(CC(C)C)c1C#N returned GALR2 antag -31, PostGolgi yeast 1, S1P2 antag 3, PostGolgi ctrl 40*, S1P2 agonist -5 and GALR2 agonist -2.
Screening O=C1CN(C(=O)c2ccc(Br)o2)C(c2ccccc2)c2cc(Cl)ccc2N1 (configuration not stated) returned GALR2 antag -10, PostGolgi yeast -15, S1P2 antag -9, PostGolgi ctrl 26, S1P2 agonist -4 and GALR2 agonist -1.
For CCOC(=O)C1CCCc2c1[nH]c1c(C(N)=O)cccc21 (configuration not stated) the results were GALR2 antag -16, PostGolgi yeast 7, S1P2 antag 14, PostGolgi ctrl 34*, S1P2 agonist -3 and GALR2 agonist 0.
`O=C(Cn1c(C(=O)NCC2CCCO2)cc2sccc21)c1ccccc1` (configuration not stated) gave GALR2 antag 13, PostGolgi yeast -4, S1P2 antag 19, PostGolgi ctrl 5, S1P2 agonist -4 and GALR2 agonist -2.
C=CCn1c(CCC(=O)Nc2ccc(C)c(Cl)c2)nnc1SCC(=O)Nc1ccccc1C was read as GALR2 antag -7, PostGolgi yeast -7, S1P2 antag 17, PostGolgi ctrl 5, S1P2 agonist -6 and GALR2 agonist -1.
`CCn1c(SCC(=O)Nc2nc3ccc(C)cc3s2)nc2c(c1=O)SC(C)C2` (configuration not stated) gave GALR2 antag 3, PostGolgi yeast 13, S1P2 antag 9, PostGolgi ctrl 84*, S1P2 agonist -11 and GALR2 agonist 1.
Screening CCOC(=O)c1nnn(-c2nonc2N)c1CSc1ccc(C)cc1 returned GALR2 antag 22, PostGolgi yeast 7, S1P2 antag 7, PostGolgi ctrl 33*, S1P2 agonist 1 and GALR2 agonist -3.
`O=C(CSc1nc(C2CCCCC2)n(-c2ccccc2)n1)NCC(F)(F)F` gave GALR2 antag -3 and GALR2 agonist -1.
Screening Cc1nn(-c2ccccc2)c(C)c1/C=N/NC(=O)c1cc(-c2ccc(Cl)s2)[nH]n1 returned GALR2 antag -6, PostGolgi yeast 54*, S1P2 antag 1, PostGolgi ctrl 46*, S1P2 agonist 1 and GALR2 agonist 0.
O=C(c1cc2ccccc2oc1=O)N1CCN(c2ncccn2)CC1 was read as GALR2 antag -8, PostGolgi yeast 7, S1P2 antag 1, PostGolgi ctrl 6, S1P2 agonist -1 and GALR2 agonist -2.
CC(=O)Nc1sc2c(c1C#N)CCCC2 was read as GALR2 antag 0, PostGolgi yeast 8, S1P2 antag -13, PostGolgi ctrl 9, S1P2 agonist -2 and GALR2 agonist 0.
Screening COC(=O)c1nn(-c2ccccc2)nc1-c1nn(-c2ccccc2)nc1C(=O)OC returned GALR2 antag 2, PostGolgi yeast 36*, S1P2 antag -6, PostGolgi ctrl 77*, S1P2 agonist -6 and GALR2 agonist -4.
